PubChem BioAssay (NCI)
About 83,000 compounds went through this panel and 20% of them were active in at least one assay; those are over-represented in the sample as a whole.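 The endpoint reported here, percent growth, reads 100 for growth as untreated, 0 for no net growth and -100 for all cells dead.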 Values without a mark were called inactive. The source made the active and inactive calls. The calls were made as follows: active = growth percent below 10; inactive = the rest.

These molecules were tested on SF-295 CNS (assay: NCI-60 one-dose screen, 48 h (100 = growth as untreated, 0 = no growth, -100 = all killed)). Details: 10 µM unless noted.

How did the growth turn out when `COCc1c(-c2ccc(NC(=O)Nc3cc(C(F)(F)F)ccc3F)c(F)c2)c2c(N)ncnn2c1CN1CCOCC1` was run?
The growth was -54.2% (active).

`COC(=O)[C@@H](NC(=O)[C@@H](OC)[C@@H]1Cc2cc3cc(OC4CC(OC5CC(O)C(O)C(C)O5)C(O)C(C)O4)c(C)c(O)c3c(O)c2C(=O)[C@H]1OC1CC(OC2CC(OC3CC(C)(O)C(O)C(C)O3)C(O)C(C)O2)C(O)C(C)O1)C(C)C` (some centres not stated) was tested. Which growth did it give?
The growth was -32.5% (active).

How did the growth turn out when `Cc1ccc(Nc2nccc(N(C)c3ccc4c(C)n(C)nc4c3)n2)cc1S(N)(=O)=O` was run?
Its growth is 31.1%.

How did the growth turn out when `CCN(CCO)CCCOc1ccc2c(Nc3cc(CC(=O)Nc4cccc(F)c4)[nH]n3)ncnc2c1` was run?
The growth was 65.4%.

How did the growth turn out when `COc1ccc(Cc2cc(-c3ccccc3C)n[nH]c2=O)cc1` was run?
The growth was 116%.

`Clc1ccc(C(Cn2ccnc2)OCc2ccsc2Cl)c(Cl)c1` (configuration not stated) was tested. Which growth did it give?
The growth was 37.6%.

For `COc1ccc(/C(C)=C(\c2ccc(Cl)cc2)c2ccc(OCCN3CCCCCC3)cc2)cc1`, which growth is on record?
The growth was 54.6%.

Which growth does the source give for `CCCCCc1ccc(C)cc1OC(=O)CCl` here?
The growth was 102%.

`COc1ccc(-c2ccc3ncc4c(c3c2)n(-c2ccc(N3CCNCC3)c(C(F)(F)F)c2)c(=O)n4C)cn1` was tested. Which growth did it give?
The growth was -91.8% (active).

With `COc1cc(OC)c(/C=C/S(=O)(=O)Cc2ccc(OC)c(NCC(=O)O)c2)c(OC)c1` as the molecule, how does the growth read?
The growth was 15.5%.

With `COC1CCC(N2C(=O)CNc3ncc(-c4ccc(C(C)(C)O)nc4)nc32)CC1` (configuration not stated) as the molecule, how does the growth read?
The growth was -15.4% (active).

Which growth does the source give for `C[C@@H](Oc1cc(-n2cnc3ccc(CN4CCN(C)CC4)cc32)sc1C(N)=O)c1ccccc1C(F)(F)F` here?
The growth was 32.7%.
